Structures are written as SMILES. Activity calls are given as the source filed them. The calls were made as follows: active = hit-call score of the fitted dose curve at least 0.9, where 1 is the maximum; inactive = score below 0.9.

Sequence of human VHR Phosphatase, DUSP3 (gene 1845) (P51452 whole entry, looked up): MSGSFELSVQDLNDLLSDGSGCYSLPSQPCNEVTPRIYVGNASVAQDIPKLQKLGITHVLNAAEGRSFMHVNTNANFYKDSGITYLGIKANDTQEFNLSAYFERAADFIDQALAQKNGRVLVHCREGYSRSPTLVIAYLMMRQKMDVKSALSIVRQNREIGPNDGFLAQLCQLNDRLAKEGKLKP

This test deals with human VHR Phosphatase, DUSP3 (gene 1845) (UniProt P51452). Put plainly: ERF_FR_ENZ_hDUSP3: Eurofins (ERF) Enzymatic Assay for human VHR Phosphatase. Here is the method:
ERF_FR_ENZ_hDUSP3 is a biochemical, single-readout assay that uses extracted gene-proteins in a cell-free assay. Measurements were taken 0.5 hour after chemical dosing in a 96-well plate. See VHR Human Phosphatase Enzymatic Assay, PhosphataseProfiler.ERF_FR_ENZ_hDUSP3 is an assay component calculated from the ERF_FR_ENZ_hDUSP3 assay. It is designed to measure enzyme activity using a type of enzyme reporter as detected by fluorescence intensity with spectrophotometry technology.Data from the assay component ERF_FR_ENZ_hDUSP3 was analyzed at the assay endpoint, ERF_FR_ENZ_hDUSP3, in the positive analysis fitting direction relative to DMSO as the negative control and baseline of activity. Using a type of enzyme reporter, loss-of-signal activity can be used to understand changes in enzymatic activity as they relate to gene DUSP3. To generalize the intended target to other relatable targets, this assay endpoint is annotated to the […].
Human recombinant protein phosphatase VHR expressed in E. coli is used. Test compound and/or vehicle is preincubated with 0.2 mU/ml enzyme for 15 minutes at 37C in modified HEPES buffer pH 7.2. The reaction is initiated by addition of 100 uM DiFMUP for 60 minutes. Determination of the amount of DiFMU formed is read spectrofluorimetrically at 358 nm/450 nm. Compounds are screened at 10 uM.
As usually defined, the AC50 is the midpoint of the concentration-response curve, whichever way the signal moves. As for `O=C(/C=C/c1ccc(O)cc1)CC(=O)/C=C/c1ccc(O)cc1`, the AC50 is 1.01 nM (active).
